From PubChem BioAssay AID1851 (National Center for Advancing Translational Sciences (NCATS), 2009) come the findings set out here.

Screen size: about 16,000 compounds; about 5,100 (32%) were called active. Inconclusive results (about 25%) are left out. The list shows a part of the results. Values without a mark were called inactive. Calls follow the shape of the dose curve; as a rule, active = well fitted curve in the direction sought with a large enough effect; inconclusive = small, poorly fitted or top-dose-only effect, or effect the other way; inactive = no such curve, though single readings can be large or run the other way.

As usually defined, the AC50 is the concentration at which the activity in the assay is half-maximal.
% is scaled to controls: 0 for no effect and ±100 for the full control effect.

For the assay, the target named is Cytochrome P450 3A4 (Homo sapiens) (UniProt P08684). As to the kind of experiment: Cytochrome panel assay with activity outcomes. As to conditions: recombinant CYP, pro-luciferin dealkylation, luminescence, p450-cyp3a4; series mostly up to 57.1 µM.
Cytochrome P450 3A4 (Homo sapiens), sequence (P08684 whole entry, looked up): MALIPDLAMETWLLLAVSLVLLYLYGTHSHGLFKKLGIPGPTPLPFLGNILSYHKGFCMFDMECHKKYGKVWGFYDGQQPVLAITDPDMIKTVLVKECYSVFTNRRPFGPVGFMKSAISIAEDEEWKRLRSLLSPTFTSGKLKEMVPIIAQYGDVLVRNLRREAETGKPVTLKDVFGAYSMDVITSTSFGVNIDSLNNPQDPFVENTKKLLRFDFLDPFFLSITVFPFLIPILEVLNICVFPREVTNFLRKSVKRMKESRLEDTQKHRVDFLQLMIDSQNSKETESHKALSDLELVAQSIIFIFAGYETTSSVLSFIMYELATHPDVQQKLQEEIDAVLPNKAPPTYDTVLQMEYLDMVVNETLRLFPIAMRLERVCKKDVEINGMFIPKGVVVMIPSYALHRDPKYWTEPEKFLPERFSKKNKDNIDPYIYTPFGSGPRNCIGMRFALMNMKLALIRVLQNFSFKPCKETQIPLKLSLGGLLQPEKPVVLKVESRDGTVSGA
As for `O=C(N/N=C/c1ccccn1)c1ccco1`, the AC50 entry is “inactive”.
Same read-out and setting: then `Cc1cnc(NC(=O)CCCc2nc3ccccc3s2)s1`, with 2 µM (active).
The same measure, in the same setting: for `CCSc1nc2ccccc2n1C(=O)/C=C\c1ccc(OC)c(OC)c1` the value was 20 µM (active); for `CSc1nsc(SC)c1C(=O)Nc1ccc(C)cc1`, 7.94 µM (active).
As for `CCCn1cnc2c1c(=O)n(CCCCC(C)=O)c(=O)n2C`, the AC50 result is “inactive”.
Still for that read-out and setting: then `Cc1cc(O)c(C(C)C)cc1N=Cc1ccccc1O`, with 3.16 µM (active).
Same read-out and setting: then `CN(C)CC[C@H](c1ccc(Br)cc1)c1ccccn1`, with “inactive”; and `COc1cc(CNCCc2ccccc2)ccc1OCC(=O)NC(C)(C)C`, with “inactive”.
The same measure, in the same setting: then `Cc1noc(C)c1-c1cncnc1N1CCN(C)CC1`, with 12.6 µM (active); and `CC(=O)Nc1ccc(S(=O)(=O)NC2(C(F)(F)F)NC(=O)N(c3ccc(Cl)cc3)C2=O)cc1` (centres undefined), with “inactive”.
On to `C/C(=N\N=C(c1ccccc1)c1ccccc1)c1cccs1`, for which the AC50 is 14.1 µM (active).
In the case of `CN(C(=S)Nc1ccccc1F)C1(c2ccccc2Cl)CCCCC1=O` (centres undefined), the activity, negative = inhibition is -21.2% [at 2.29 µM].
Turning to `Cc1noc(COc2ccc(OCc3nc(C)no3)cc2)n1`, the AC50 result is “inactive”.
`CC(=O)Nc1ccc(N2C(=O)CC(c3ccccc3)CC2=O)cc1`: the activity, negative = inhibition is 1.08% [at 2.29 µM].
With `Cc1ccccc1OC1C(=O)N(Cc2ccc3c(c2)OCO3)C1c1sccc1C` (centres undefined), the AC50 is 0.794 µM (active).
On the same count and under the same terms, then `Cc1oc(C(C)(C)C)cc1C(=O)Nc1cccc(/C=C/C(=O)O)c1`, with “inactive”.
The same measure, in the same setting: for `Fc1ccc2nc3[nH]c4ccccc4c3nc2c1` the value was 14.1 µM (active); for `CC1CN(C(=O)CN2C(=O)NC3(CCCCCC3)C2=O)CC(C)O1` (centres undefined), “inactive”.
As to `Cc1ccc(CNCC(O)(c2ccc(F)cc2)c2ccc(F)cc2)cc1`, the AC50 is 2.24 µM (active).
On to `CC(C(=O)Nc1cccnc1)N1C(=O)C2C3C=CC(C3)C2C1=O` (centres undefined), for which the AC50 is 12.6 µM (active).
Regarding `NS(=O)(=O)c1cccc2c1c([N+](=O)[O-])cc1nc(O)c(O)nc12`, the AC50 result is “inactive”.
As to `CCOC(=O)N1CCN(C(=O)CSCc2ccc(Cl)cc2)CC1`, the AC50 was 4.47 µM (active).
On to `CC1(C)Cc2ccccc2C(N/N=C/c2cccc(F)c2)=N1`, for which the activity, negative = inhibition was 14.5% [at 2.29 µM].
On to `C/C(CC(=O)NCc1ccco1)=N\NC(=O)Cc1cccc2ccccc12`, for which the activity, negative = inhibition is -8.55% [at 2.29 µM].
With `Cc1noc(C)c1-c1nccc(N2CCN(C)CC2)n1`, the AC50 entry is “inactive”.
Consider `CC(C)Oc1ccc(CNC(=O)CC(c2ccccc2)c2cc(Cl)ccc2O)cc1` (centres undefined), for which the AC50 is 10 µM (active).
As to `COc1ccccc1CNc1ncnc2ccc(-c3cccnc3)cc12`, the AC50 was 2 µM (active).
The same measure, in the same setting: for `O=C(c1cnccn1)N1CCC[C@@]2(CCN(Cc3nccs3)C2)C1` the value was 15.8 µM (active).
On to `Cc1ccc(C(=O)c2ccc(CC(=O)O)n2C)cc1`, for which the AC50 result was “inactive”.
Take `C[C@@H]1/C=C\CC(=O)OC[C@H](C)C(=O)N[C@@H](C)C(=O)OC1`: the activity, negative = inhibition is -13.1% [at 11.4 µM].
As to `CCOC(=O)Cc1cc(=O)n2[nH]c(C)c(C#N)c2n1`, the AC50 entry is “inactive”.
Same read-out and setting: then `Cc1cccc(NC(=O)CSc2nc3ccccc3c3nc(CCc4c(C)n[nH]c4C)nn23)c1`, with 3.55 µM (active); and `COc1ccc([N+](=O)[O-])cc1NCc1ccccc1C`, with 12.6 µM (active).
Turning to `CCn1c(SCC(=O)c2ccc3ccccc3c2)nnc1-c1cccs1`, the AC50 was 3.98 µM (active).
For `CN(C)CCC=C1c2ccccc2CCc2ccccc21`, the AC50 entry is “inactive”.
For `Nc1nc(-c2ccccc2)cc(-c2ccccc2O)n1`, the AC50 entry is “inactive”.
For the compound `COc1ccc(CC(NC(C)=O)C(=O)NC2CCN(C(=O)Nc3ccc(Cl)cc3)CC2)cc1OC` (centres undefined), the activity, negative = inhibition is -6.41% [at 2.29 µM].
As for `COc1ccc(CC(=O)Nc2cccc(-c3nnc(-c4ccco4)o3)c2)cc1`, the AC50 was 2 µM (active).
Take `COn1c(SCc2ccc(C)cc2C)nc2ccccc2c1=O`: the AC50 is 12.6 µM (active).
For `CCOC(=O)C1=C(CSc2nc(-c3ccccc3)ccc2C#N)OC(N)=C(C#N)C1c1ccc(OC)cc1` (centres undefined), the activity, negative = inhibition is -22.9% [at 2.29 µM].
Still for that read-out and setting: then `Cc1ccc(-c2csc(N/N=C/c3ccco3)n2)cc1`, with -6.49% [at 2.29 µM].
With `CCOC(=O)c1ccc(NC(=O)COc2ccccc2OC)cc1`, the AC50 is 31.6 µM (active).
On the same count and under the same terms, for `COc1ccccc1-c1ccc2ncnc(NCc3ccccc3)c2c1` the value was 12.6 µM (active).
With `C=CCNC(=O)/C(=C\c1ccc2c(c1)OCO2)NC(=O)c1ccc(Br)cc1`, the AC50 is 0.447 µM (active).
Same read-out and setting: then `CN=C1S/C(=C\c2ccc(Sc3ccc(Cl)cc3)o2)C(=O)N1C`, with “inactive”; and `CCCOC(=O)c1c(-c2ccccc2)nc(CC)c(C(=O)SCC)c1CCC`, with 10 µM (active).
For `CC(=O)OCC1=C(C(=O)O)N2C(=O)[C@@H](NC(=O)Cc3cccs3)[C@@H]2SC1`, the AC50 result is “inactive”.
Same read-out and setting: for `C[C@@H](NC(=O)/C(C#N)=C/c1ccc(O)c(O)c1)c1ccccc1` the value was 15.8 µM (active); for `O=C(Nc1ccccc1)N1CCC2(CC1)CCN(C(=O)c1csnn1)CC2`, “inactive”.
As to `Cc1noc(C)c1-c1nccc(N2CCOCC2)n1`, the AC50 entry is “inactive”.
On the same count and under the same terms, then `O=C(N/N=C1/C[C@@H](O)[C@@H](O)[C@@H]2[C@@H]3C(=O)N(Cc4ccc5c(c4)OCO5)C(=O)[C@H]3CC[C@@H]12)OCc1ccccc1`, with 1.26 µM (active).
On the same count and under the same terms, then `Cc1cc(OC(=O)c2ccc(Cl)cc2)cc(=O)n1C`, with “inactive”; and `CN1CCC2(CC1)C1CN(C)CC=C1C(C#N)=C(N)C2(C#N)C#N` (centres undefined), with “inactive”; and `Cc1ncc([N+](=O)[O-])n1CC(=O)NCc1ccccc1`, with “inactive”.
Still for that read-out and setting: then `CCCc1nc(SCC(=O)NNC(=O)C2CCCCC2)c2ccccc2n1`, with 3.55 µM (active).
Turning to `CN(C)S(=O)(=O)Nc1ccccn1`, the activity, negative = inhibition is -8.58% [at 11.4 µM].
In the case of `CCOC(=O)C[C@@H](C(=O)OCC)[C@@H]1CCCCC1=O`, the activity, negative = inhibition was -10.4% [at 11.4 µM].
On the same count and under the same terms, for `CCCCN1C(=O)NC(NC(=O)c2ccco2)(C(F)(F)F)C1=O` (centres undefined) the value was 2.31% [at 2.29 µM].
On the same count and under the same terms, then `CC(=O)c1cc2ccccc2oc1=O`, with -7.81% [at 25.6 µM].
As for `COc1cc([N+](=O)[O-])ccc1NC(=O)CCCOc1cccc(C)c1`, the half-maximal activity concentration (AC50) was 5.01 µM (active).
On the same count and under the same terms, for `COc1ccccc1-c1cncnc1NCCc1cnc[nH]1` the value was 0.398 µM (active).
Still for that read-out and setting: then `CCn1c(CC(=O)Nc2ccc(C)cc2)nnc1SCC(=O)Nc1nc(C)cs1`, with 7.94 µM (active); and `Cc1cccc(-c2nsc(SCC(=O)Nc3nccs3)n2)c1`, with 3.55 µM (active); and `CCN(CC)CCNC(=O)c1cc(Cl)c(N)cc1OC`, with “inactive”.
On the same count and under the same terms, for `O=C(/C=C\c1ccc(O)c(O)c1)O[C@@H]1C[C@](O)(C(=O)O)C[C@@H](O)[C@@H]1O` the value was “inactive”; for `O=C(CSc1nnc(-c2ccco2)n1-c1ccccc1)NCc1ccco1`, 15.8 µM (active).
In the case of `Nc1nc2c(c(=O)[nH]1)N(C=O)[C@H](CNc1ccc(C(=O)N[C@@H](CCC(=O)O)C(=O)O)cc1)CN2`, the AC50 entry is “inactive”.
On the same count and under the same terms, then `CC(O)CN(CCC(N)=O)CCC(N)=O` (centres undefined), with “inactive”; and `COc1ccccc1CNC(=O)CCCn1c(=O)c2ccccc2n(CC(=O)NC2CCCC2)c1=O`, with 4.47 µM (active).
In the case of `CCn1c(SCC(=O)OC)nc2sc3c(c2c1=O)CCC3`, the AC50 result was “inactive”.
With `CCCn1cnc2c(SCC(=O)O)nc(N)nc21`, the activity, negative = inhibition is -4.33% [at 11.4 µM].
Regarding `Cc1ccc(NCC(=O)N/N=C\c2ccc([N+](=O)[O-])o2)cc1`, the AC50 was 25.1 µM (active).
On the same count and under the same terms, for `CC1=C(C#N)C(NC(=O)C2CCCCC2)(C(F)(F)F)C(=O)N1` (centres undefined) the value was “inactive”.
Take `COCCn1c(=O)c(-c2cc(F)cc(F)c2)nc2cnc(Oc3cccc(Cl)c3)nc21`: the concentration at half-maximal activity (AC50) was 10 µM (active).
On the same count and under the same terms, for `CCC(=O)Nc1ccccc1C(=O)OCC(=O)c1cccc2ccccc12` the value was 11.2 µM (active); for `CC(=O)NCCNc1nc(-c2c(C)noc2C)nc2ccccc12`, 15.8 µM (active).
Same read-out and setting: for `O=C(O)CC(c1ccccc1)n1cnnn1` (centres undefined) the value was “inactive”; for `COc1cc2c(cc1OC)CN(CC(=O)Nc1ccc3c(c1)OCO3)CC2`, 3.55 µM (active); for `N#C/C(=C\c1ccc(O)c(O)c1)C(=O)NCCCc1ccccc1`, 2.51 µM (active).
The same measure, in the same setting: for `CCCN(CCO)Cc1ccc(F)c(Br)c1` the value was “inactive”; for `CS(=O)(=O)N1CCC2(CCCN(c3ccncc3)C2)CC1`, “inactive”.
Consider `c1cn(-c2ncnc3ccc(-c4ccoc4)cc23)cn1`, for which the AC50 was 0.631 µM (active).
In the case of `COC(=O)[C@@]1(Cc2ccc(OC)cc2)[C@H]2c3cc(C(=O)N(C)C)[nH]c3C[C@H]2CN1C(=O)c1ccccc1`, the AC50 is 1.58 µM (active).
For the compound `CCCCN1CCC(n2c(=O)[nH]c3ccccc32)CC1`, the AC50 result was “inactive”.
`CC(C)Cn1cnc2c(Sc3c([N+](=O)[O-])ncn3C)nc(N)nc21`: the activity, negative = inhibition is -7.97% [at 11.4 µM].
On the same count and under the same terms, then `N[C@@H](Cc1cccc([N+](=O)[O-])c1)C(=O)O`, with -9.82% [at 11.4 µM].
For the compound `O=C(Nc1ccc(Cl)cc1C(F)(F)F)c1ccc(Cl)cc1`, the AC50 result is “inactive”.
With `Cc1ccccc1C(=O)NC(C)c1ccc2c(c1)CCCC2` (centres undefined), the AC50 result is “inactive”.
Same read-out and setting: then `O=C1Nc2ccc([N+](=O)[O-])cc2C1(O)N1CCCCCC1` (centres undefined), with 3.55 µM (active); and `CC(=O)N1CCC2(CCN(Cc3ccccc3)CC2)CC1`, with “inactive”.
For the compound `CS(=O)(=O)Nc1cccc(-c2cc(Nc3ccccc3)ncn2)c1`, the AC50 is 15.8 µM (active).
Take `Cc1nc2sc(C#N)c(N)c2c2c1CCCC2`: the AC50 is 14.1 µM (active).
The same measure, in the same setting: for `CCC/C=C(\CCC)C(NC(=O)c1cccs1)c1ccc(C(F)(F)F)cc1` (centres undefined) the value was 2.51 µM (active); for `COCCn1c(=O)c(-c2cccc(C#N)c2)nc2cnc(N(C)C)nc21`, “inactive”.
